Test results reported in PubChem BioAssay AID504834 (National Center for Advancing Translational Sciences (NCATS), 2011).
The campaign covered roughly 320,000 compounds. About 22,000 (6.9%) were called active. Not shown: some 27% with an inconclusive outcome. Calls follow the shape of the dose curve; as a rule, active = well fitted inhibition curve with a large enough effect; inconclusive = small, poorly fitted or top-dose-only effect, or another doubt; inactive = no such curve, though single readings can be large or run the other way. The list comes from a sample in which actives are over-represented; it also holds similar structures and randomly drawn compounds. A call without a number means that no potency is given here.

Assay: Primary qHTS for delayed death inhibitors of the malarial parasite plastid, 96 hour incubation
Conditions: P. falciparum luciferase reporter growth; series mostly up to 28.7 µM
Excerpt: The goal of this screen is to discover new antimalarial compounds that act by inhibiting the development of the apicoplast in the malarial parasite Plasmodium falciparum. The biochemical processes that make this organelle essential for erythrocytic stage parasites are not well understood. However, antibiotics such as azithromycin and tetracycline, which target the apicoplast translational machinery, have a potent antimalarial effect.
We have developed a cell-based assay that measures parasite growth based on the expression of an integrated copy of a firefly luciferase reporter. To detect small molecules that cause this "delayed death" phenotype, erythrocytes infected with the luciferase-expressing parasites were incubated with compounds for either one or two generations, corresponding to 48 and 96 hours, respectively. Compounds that inhibit parasite growth in the second generation, but not the first, should be enriched in antimalarials that target the apicoplast. Growth inhibition is detected by a decrease in luciferase activity.
Assay Provider: David Fidock and Eric Ekland, Columbia University
Keywords: NIH Roadmap, MLPCN, MLI, MLSMR, qHTS, NCGC, qHTS, malaria, luciferase, viability
Four microliters of infected erythrocytes (2% hematocrit, 0.05% parasitemia final concentration) in culture medium were dispensed and the plates incubated for 96 hours at 37 C in 5% CO2. Two microliters of luciferase detection reagent was added and luminescence was detected by a ViewLux (PerkinElmer) reader.
Potency is read from the fitted curve at half-maximal effect.

SMILES	Potency
CCOC(=O)c1ccc(NC(=O)c2nc[nH]c2C(=O)NCc2ccccc2)cc1	inactive
O=C(Nc1ccc2c(c1)OCCO2)C1CCCN(c2ncccn2)C1 (stereo unspecified)	inactive
O=C(c1cccc([N+](=O)[O-])c1)N1CCN(Cc2ccccc2)CC1	inactive
O=C(NCCCN1CCCCCC1)C1CC(=O)N(C2CCCC2)C1 (stereo unspecified)	3.7 µM (active)
CCOC(=O)C1CCN(C(=O)Cn2nc(C)c3c(C)n(-c4ccccc4)nc3c2=O)CC1	inactive
CCCCCOC(=O)NCCOC(=O)Nc1ccc(C(=O)OCC)cc1	11.7 µM (active)
CCn1cc(C(=O)OCC(=O)Nc2cccc(C)c2)c(=O)c2ccc(C)nc21	inactive
CC(C)Oc1ccc(C(CC(=O)N2CCOCC2)C(C)C)cc1 (stereo unspecified)	inactive
O=C(NCc1cccnc1)Nc1cccc(NC(=O)NCc2cccnc2)c1F	inactive
Cc1ccc2c(c1)N(CC(=O)NCCCN1CCCCC1)C(=O)c1cccnc1O2	9.28 µM (active)
O=C(NCc1ccc2c(c1)OCO2)C(=O)NCC1OCCN1S(=O)(=O)c1ccc(F)cc1 (stereo unspecified)	inactive
CCOc1ccccc1C1CC(c2ccc(Cl)cc2)Nc2nc(N)nn21 (stereo unspecified)	10.4 µM (active)
COc1ccc(-c2cn[nH]c2-c2ccc(OC)cc2)cc1	inactive
Cc1cc([N+](=O)[O-])ccc1NC(=O)C1CCCO1 (stereo unspecified)	inactive
COCCn1c(N)c(NCc2ccccc2)c(=O)[nH]c1=O	inactive
N#Cc1ccc(S(=O)(=O)NCC(=O)OCC(=O)NCCc2ccccc2)cc1	inactive
CC(=O)N/C(=C\c1ccccc1)C(=O)OC(C)C(=O)N(C)c1ccccc1 (stereo unspecified)	inactive
COc1cc(NC(=S)N2CCCC(C)C2)c(OC)cc1Cl (stereo unspecified)	inactive
CCN(CC)CCN(C(=O)c1ccc(S(=O)(=O)N2CCOCC2)cc1)c1nc2cc3c(cc2s1)OCCO3	inactive
O=C(NCc1ccco1)/C(=C/c1ccco1)NC(=O)c1ccccc1	inactive
CCN(C(=O)Cc1c(C(=O)O)n(CC)c2ccccc12)c1ccccc1C	inactive
O=c1o[nH]c(-c2ccccc2)c1N=Nc1c(F)cccc1Cl	inactive

SMILES	Potency
CSc1ccccc1NC(=O)C(C)N1C(=O)c2ccccc2S1(=O)=O (stereo unspecified)	inactive
Cc1ccc(CN2CCN(c3ncccn3)CC2)c(C)c1	inactive
COc1cccc(/C=C/C(=O)OCC(=O)N2CCN(c3ccccc3)CC2)c1	inactive
COc1ccccc1CNC(=O)CSc1nc(=O)n(Cc2ccncc2)c2c1CCC2	14.7 µM (active)
Cn1c(=O)c2c(ncn2CC(COCc2ccccc2Cl)OCc2ccccc2Cl)n(C)c1=O (stereo unspecified)	9.28 µM (active)
CCN1CCN(C(c2cccnc2)c2cc(Cl)c3cccnc3c2O)CC1 (stereo unspecified)	10.4 µM (active)
c1ccc(C2=Nc3cccc4cccc(c34)N2)cc1	11.7 µM (active)
O=C(c1cccs1)N1CCN(Cc2ccc3c(c2)OCO3)CC1	inactive
Cc1cc(=O)cc(C)n1-c1ccc(Cl)c(Cl)c1	inactive
Cc1ccccc1NC(=O)Cc1nc(COC(=O)c2ccc(C(F)(F)F)cc2)cs1	inactive
COc1ccc(S(=O)(=O)NCC(c2ccco2)N2CCOCC2)cc1 (stereo unspecified)	inactive
CC(=O)c1c(C)oc2ccc(NS(=O)(=O)c3ccc(C(=O)O)cc3)cc12	inactive
CC(=O)Nc1nc2c(s1)C(=O)NCC(C)(C)C2	inactive
Cc1ccc(NC(=O)CN2CCc3ccccc3C2)cc1	inactive
CC(=O)c1sc(NC(=O)CCCOc2ccccc2C)nc1C	inactive
COc1cc(C(C(=O)NC2CCCC2)N(C(=O)c2ccco2)c2ccccc2C(C)=O)cc(OC)c1OC (stereo unspecified)	inactive
Cc1cc(=O)n2nc(N3CCCC(C(=O)N4CCN(C)CC4)C3)sc2n1 (stereo unspecified)	inactive
CC(=C/c1ccccc1)/C=N/NC(=O)c1cc(C)oc1C	9.28 µM (active)
CCOC(=O)N1CCN(C(=O)CN(c2ccc(C)c(C)c2)S(=O)(=O)c2ccccc2)CC1	inactive
COc1ccc(-c2n[nH]c3c2CN(C(=O)c2ccc(F)cc2)CC3)cc1	inactive
Cc1onc(NC(=O)c2ccc([N+](=O)[O-])o2)c1Br	5.86 µM (active)
N#CC1(NC(=O)COC(=O)CSc2ccc(F)cc2)CCCCC1	inactive

SMILES	Potency
COc1cc(NC(=O)CCNC(=O)Cn2ccc3ccccc3c2=O)cc(OC)c1OC	inactive
O=C(NC1(C(F)(F)F)NC(=O)N(C2CCCCC2)C1=O)c1ccco1 (stereo unspecified)	inactive
CC(=O)N1c2ccc(S(=O)(=O)N(C)CC(=O)N(C)Cc3ccccc3)cc2CC1C (stereo unspecified)	inactive
Cc1cc(N/N=C/c2ccccc2F)c2ccccc2n1	inactive
COC(c1ccccc1)(c1ccccc1)C(Oc1nc(C)cc(C)n1)C(=O)O (stereo unspecified)	inactive
Cc1c(Cl)cccc1NC(=S)NCC(O)c1ccccc1 (stereo unspecified)	inactive
Cc1ccc(N2C(=O)C3C4C=CC(CC4)C3C2=O)cc1Br (stereo unspecified)	inactive
COc1ccc(-n2ncc3c(N4CCCc5ccccc54)ncnc32)cc1	13.1 µM (active)
COC(=O)c1ccc(NS(=O)(=O)c2cc3c4c(c2)C(C)C(=O)N4CCC3)cc1 (stereo unspecified)	inactive
CCOC(=O)N1CCN(Cc2nc3c(c(=O)n(C)c(=O)n3C)n2Cc2ccccc2)CC1	13.1 µM (active)
CCOCCCNC(=O)C(NC(=O)c1ccc(=O)[nH]c1)c1ccc(C)cc1 (stereo unspecified)	inactive
O=C(N/N=C/c1ccc(O)c2ccccc12)c1cccnc1	inactive
O=C1C(=O)N(CCCO)C(c2ccccc2)/C1=C(\O)c1ccc(Br)cc1 (stereo unspecified)	inactive
CN1CCN(CC(=O)Nc2sc3c(c2C#N)CCC(C(C)(C)C)C3)CC1 (stereo unspecified)	inactive
O=C(NNS(=O)(=O)c1ccccc1C(F)(F)F)c1cc2ncc(C(F)(F)F)cc2s1	inactive
CC(=O)n1cc([C@@H]2C=C(C(=O)N3CCN(Cc4ccc5c(c4)OCO5)CC3)O[C@H](OCc3ccc(CO)cc3)C2)c2ccccc21	1.65 µM (active)
CC1CC(C)CN(S(=O)(=O)c2cccc3nonc23)C1 (stereo unspecified)	inactive
Cc1cc(=O)[nH]c(SCC(=O)Nc2ccc(Br)cc2)n1	inactive
COc1cccc(NC(=O)N2C3CCCC2CC(NC(C)=O)C3)c1 (stereo unspecified)	inactive
COc1ccc(CNC(=O)CN(Cc2ccccc2Cl)C(=O)c2csnn2)cc1	inactive
COc1ccc(-c2c3c(=O)n(C)c(=O)n(C)c3cn2-c2cccc(OC)c2)cc1	inactive
Cc1ccccc1N1CC(C(=O)Nc2ccc(S(=O)(=O)N3CCCC3)cc2)CC1=O (stereo unspecified)	inactive
